# Measured values from PubChem BioAssay (EPA / NIEHS).
# “And” between values parts separate entries of the source, which are not always exact repeats. Equal values may be shown once. Inconclusive results are not listed. Where a structure was tested more than once in an assay, its records may differ in their call. The source made the active and inactive calls. The calls were made as follows: active = hit-call score of the fitted dose curve at least 0.9, where 1 is the maximum; inconclusive = response in the unintended direction; inactive = score below 0.9.
# How the values were obtained:
# [1] = molecular target: rat Peripheral-type Benzodiazepine Receptor (PBR), Tspo (gene 24230) (UniProt P16257); assay: NVS_MP_rPBR: NovaScreen (NVS) Membrane Protein Assay for rat Peripheral-type Benzodiazepine Receptor (PBR) (AID 2283335)
# rat Peripheral-type Benzodiazepine Receptor (PBR), Tspo (gene 24230), sequence (P16257 whole entry, looked up): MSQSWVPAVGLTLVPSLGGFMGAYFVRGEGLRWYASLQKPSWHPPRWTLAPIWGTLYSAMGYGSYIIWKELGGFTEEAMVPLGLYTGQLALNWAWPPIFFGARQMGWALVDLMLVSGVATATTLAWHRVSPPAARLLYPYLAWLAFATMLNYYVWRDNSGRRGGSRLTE
# Summary of the method: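 Radioligand displacement, rat kidney membrane prep, 1 h exposure, filter-based scintillation read; DMSO baseline, loss-of-signal scored. Primary screen at 25 uM in duplicate, actives followed up in concentration series.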
# [2] = molecular target: human Peripheral-type Benzodiazepine Receptor (PBR), TSPO (gene 706) (UniProt P30536); assay: NVS_MP_hPBR: NovaScreen (NVS) Membrane Protein Assay for human Peripheral-type Benzodiazepine Receptor (PBR) (AID 2283331);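 also: hits reduce radioligand binding relative to DMSO baseline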
# human Peripheral-type Benzodiazepine Receptor (PBR), TSPO (gene 706), sequence (P30536 whole entry, looked up): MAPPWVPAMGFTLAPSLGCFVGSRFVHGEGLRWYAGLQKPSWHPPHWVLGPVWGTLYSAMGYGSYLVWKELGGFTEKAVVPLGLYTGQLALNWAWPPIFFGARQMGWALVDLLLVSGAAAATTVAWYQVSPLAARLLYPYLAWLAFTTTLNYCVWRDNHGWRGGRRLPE
# Summary of the method: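 Scintillation counts of filter-bound radioligand served as read-out after 1 h chemical dosing of human colonic membrane preparations. Activity was scored as signal loss against DMSO; initial duplicates at 25 uM, confirmatory concentration series afterward.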
# [3] = molecular target: rat Gamma-Aminobutyric Acid Type A Receptor BDZ, alpha 6 site (GABARa6), Gabra6 (gene 29708) (UniProt P30191); assay: NVS_LGIC_rGABARa6: NovaScreen (NVS) Ligand-Gated Ion Channel Assay for rat Gamma-Aminobutyric Acid Type A Receptor BDZ, alpha 6 site (GABARa6) (AID 2283339)
# rat Gamma-Aminobutyric Acid Type A Receptor BDZ, alpha 6 site (GABARa6), Gabra6 (gene 29708), sequence (P30191 whole entry, looked up): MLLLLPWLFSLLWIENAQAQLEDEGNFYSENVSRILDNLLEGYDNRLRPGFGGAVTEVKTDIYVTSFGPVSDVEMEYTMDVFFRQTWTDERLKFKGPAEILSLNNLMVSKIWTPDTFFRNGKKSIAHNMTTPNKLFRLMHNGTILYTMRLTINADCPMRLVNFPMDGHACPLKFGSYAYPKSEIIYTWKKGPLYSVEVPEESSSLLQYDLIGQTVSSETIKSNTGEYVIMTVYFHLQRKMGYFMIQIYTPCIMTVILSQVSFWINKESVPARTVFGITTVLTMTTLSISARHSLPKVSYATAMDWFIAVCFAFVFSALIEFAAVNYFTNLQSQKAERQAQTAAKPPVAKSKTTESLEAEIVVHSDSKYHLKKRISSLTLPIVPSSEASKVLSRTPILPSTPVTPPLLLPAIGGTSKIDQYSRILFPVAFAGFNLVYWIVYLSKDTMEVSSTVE
# Summary of the method: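 Rat cerebellar membranes; radioligand binding, filtration and scintillation counting, read 1 h after dosing. Single-concentration duplicate screen at 25 uM, then concentration-response up to 50 uM for actives; loss of signal fitted versus DMSO baseline.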
# [4] = molecular target: human Androgen Receptor (AR), AR (gene 367) (UniProt P10275); assay: NVS_NR_hAR: NovaScreen (NVS) Nuclear Receptor Binding Assay for human Androgen Receptor (AR) (AID 2283332)
# human Androgen Receptor (AR), AR (gene 367), sequence (P10275 whole entry, looked up): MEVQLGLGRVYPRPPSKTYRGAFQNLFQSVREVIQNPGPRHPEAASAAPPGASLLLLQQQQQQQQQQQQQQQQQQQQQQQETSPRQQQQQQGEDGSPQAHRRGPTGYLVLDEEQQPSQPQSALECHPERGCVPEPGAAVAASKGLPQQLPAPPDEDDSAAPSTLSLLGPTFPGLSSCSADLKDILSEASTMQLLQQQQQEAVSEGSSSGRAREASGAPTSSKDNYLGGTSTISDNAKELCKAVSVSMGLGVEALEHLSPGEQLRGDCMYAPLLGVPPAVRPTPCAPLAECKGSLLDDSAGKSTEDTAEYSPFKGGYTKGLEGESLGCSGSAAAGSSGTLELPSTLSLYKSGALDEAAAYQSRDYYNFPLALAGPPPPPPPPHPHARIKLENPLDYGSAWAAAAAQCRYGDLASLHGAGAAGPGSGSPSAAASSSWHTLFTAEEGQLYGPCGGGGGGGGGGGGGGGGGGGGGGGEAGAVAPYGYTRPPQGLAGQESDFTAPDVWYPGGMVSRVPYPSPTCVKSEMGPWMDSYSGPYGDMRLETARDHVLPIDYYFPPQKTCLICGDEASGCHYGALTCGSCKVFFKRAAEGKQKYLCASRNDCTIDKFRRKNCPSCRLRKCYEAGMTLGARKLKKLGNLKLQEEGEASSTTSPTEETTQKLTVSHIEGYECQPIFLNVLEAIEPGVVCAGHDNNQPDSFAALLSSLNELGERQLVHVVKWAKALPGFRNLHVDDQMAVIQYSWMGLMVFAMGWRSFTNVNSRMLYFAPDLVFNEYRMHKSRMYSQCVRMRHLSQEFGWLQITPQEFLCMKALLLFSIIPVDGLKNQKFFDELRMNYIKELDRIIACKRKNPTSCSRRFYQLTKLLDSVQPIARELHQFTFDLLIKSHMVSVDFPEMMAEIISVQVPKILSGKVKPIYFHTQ
# Summary of the method: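 Radioligand competitive binding, scintillation read-out, in cell-free extract from LnCAP, measured 20 h after dosing. Screened first in duplicate at 25 uM, then concentration series for actives; activity fitted against DMSO.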
# [5] = molecular target: rat Thyrotropin Releasing Hormone Receptor (TRH), Trhr (gene 25570) (UniProt Q01717); assay: NVS_GPCR_rTRH: NovaScreen (NVS) G Protein-Coupled Receptor Assay for rat Thyrotropin Releasing Hormone Receptor (TRH) (AID 2283329);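 also: hit means lower bound tracer signal versus DMSO baseline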
# rat Thyrotropin Releasing Hormone Receptor (TRH), Trhr (gene 25570), sequence (Q01717 whole entry, looked up): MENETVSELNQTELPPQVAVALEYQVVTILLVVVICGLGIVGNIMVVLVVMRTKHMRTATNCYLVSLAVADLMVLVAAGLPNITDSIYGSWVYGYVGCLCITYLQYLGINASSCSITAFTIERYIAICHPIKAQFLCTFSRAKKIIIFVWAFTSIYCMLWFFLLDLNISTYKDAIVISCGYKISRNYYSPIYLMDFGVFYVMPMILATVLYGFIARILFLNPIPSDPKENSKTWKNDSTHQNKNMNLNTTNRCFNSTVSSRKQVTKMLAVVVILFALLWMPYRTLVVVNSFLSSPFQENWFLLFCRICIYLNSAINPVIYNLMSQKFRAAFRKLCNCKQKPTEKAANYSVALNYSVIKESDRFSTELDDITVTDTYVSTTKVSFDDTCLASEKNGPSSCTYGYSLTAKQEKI
# Summary of the method: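 Rat forebrain membrane prep, radioligand displacement, filter scintillation readout at 4 h. Single conc 25 uM, duplicate; actives retested as concentration series. DMSO = negative control/baseline.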
# [6] = molecular target: Voltage-gated inwardly rectifying potassium channel KCNH2 (Homo sapiens) (UniProt Q12809); assay: NVS_IC_hKhERGCh: NovaScreen (NVS) Ion Channel Assay for human Potassium Channel ERG (KhERGCh) (AID 2283333)
# Voltage-gated inwardly rectifying potassium channel KCNH2 (Homo sapiens), sequence (Q12809 whole entry, looked up): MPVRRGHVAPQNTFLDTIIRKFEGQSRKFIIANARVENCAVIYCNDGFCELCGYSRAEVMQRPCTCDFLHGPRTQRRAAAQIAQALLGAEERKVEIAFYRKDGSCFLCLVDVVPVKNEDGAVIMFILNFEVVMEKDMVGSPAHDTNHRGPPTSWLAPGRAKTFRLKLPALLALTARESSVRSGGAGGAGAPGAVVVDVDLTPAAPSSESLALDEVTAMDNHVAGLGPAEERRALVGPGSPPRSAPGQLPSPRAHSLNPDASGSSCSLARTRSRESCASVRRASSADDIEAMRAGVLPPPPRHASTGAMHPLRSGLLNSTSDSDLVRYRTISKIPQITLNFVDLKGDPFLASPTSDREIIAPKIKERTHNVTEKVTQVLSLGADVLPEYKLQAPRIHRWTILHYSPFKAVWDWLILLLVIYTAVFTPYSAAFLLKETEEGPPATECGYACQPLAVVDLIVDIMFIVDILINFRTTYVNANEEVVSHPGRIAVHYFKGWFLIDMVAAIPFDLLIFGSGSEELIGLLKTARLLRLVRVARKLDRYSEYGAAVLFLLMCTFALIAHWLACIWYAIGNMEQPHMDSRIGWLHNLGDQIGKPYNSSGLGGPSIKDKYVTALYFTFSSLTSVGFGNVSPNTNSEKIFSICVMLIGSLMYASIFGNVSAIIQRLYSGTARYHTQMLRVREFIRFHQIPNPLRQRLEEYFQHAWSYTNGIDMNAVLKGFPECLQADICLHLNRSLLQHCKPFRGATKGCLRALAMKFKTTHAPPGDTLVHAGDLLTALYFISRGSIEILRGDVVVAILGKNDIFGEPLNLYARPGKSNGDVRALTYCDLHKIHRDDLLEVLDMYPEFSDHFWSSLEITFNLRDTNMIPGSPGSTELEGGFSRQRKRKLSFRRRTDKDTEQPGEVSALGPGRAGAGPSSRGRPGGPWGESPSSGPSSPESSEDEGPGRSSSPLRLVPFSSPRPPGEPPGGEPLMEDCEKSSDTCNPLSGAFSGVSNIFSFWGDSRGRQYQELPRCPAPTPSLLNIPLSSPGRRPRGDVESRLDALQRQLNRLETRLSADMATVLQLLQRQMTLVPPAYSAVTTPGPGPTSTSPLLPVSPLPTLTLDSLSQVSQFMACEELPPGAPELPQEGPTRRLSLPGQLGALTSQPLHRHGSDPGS
# Summary of the method: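 Cell-free radioligand competition binding on hERG protein extracted from CHO cells, read by filter-based scintillation counting 0.75 h after dosing. Primary screen at 25 uM in duplicate, actives followed in concentration series. Signal loss fitted versus DMSO.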
# [7] = NVS_IC_rCaBTZCHL: NovaScreen (NVS) Ion Channel Assay for Calcium Channel, Type L, Benzothiazepine Site (CaBTZCHL) (AID 2283337)
# Summary of the method: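 Competitive displacement of a site-specific radioligand from rat cortex membranes, measured as signal loss against DMSO baseline by filter radiodetection after 1.5 h. Single-point 25 uM primary screen.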
smiles,measurement,setting,value
Nc1cccc2ccccc12,outcome,[1],inactive
COP(=S)(OC)Oc1c(Cl)cc(C)cc1Cl,AC50,[2],9.23 µM (active)
same,outcome,[1],inactive
CCOC(=O)/C=C(C)/C=C/C[C@@H](C)CCCC(C)C,AC50,[2],33.2 µM (active)
same,AC50,[1],17.6 µM (active)
CCOP(=S)(OCC)SCCS(=O)(=O)CC,AC50,[2],30.7 µM (active)
CN(C)N=O,outcome,[3],inactive
Cl/C=C\C[N+]12CN3CN(CN(C3)C1)C2,outcome,[4],inactive
Clc1ccc(COC(Cn2ccnc2)c2ccc(Cl)cc2Cl)cc1 (stereo not given),AC50,[2],1.09 µM (active)
same,AC50,[1],1.63 µM (active)
O=C1C(Cl)=C(Cl)C(=O)c2ccccc21,AC50,[2],7.47 µM (active)
Cc1ccccc1C(=O)Nc1cccc(OC(C)C)c1,outcome,[5],inactive
same,AC50,[2],1.12 µM (active)
same,AC50,[1],1.13 µM (active)
CCN(CC)C(=O)Cl,outcome,[4],inactive
COP(=S)(OC)Oc1ccc(S(=O)(=O)N(C)C)cc1,AC50,[2],5.32 µM (active)
same,AC50,[1],1.45 µM (active)
O=C(O)C(Cl)(Cl)Cl,outcome,[6],inactive
Oc1ccc(-c2ccccc2)cc1,AC50,[2],43.8 µM (active) and 13.8 µM (active)
COP(=S)(OC)Oc1ccc(Sc2ccc(OP(=S)(OC)OC)cc2)cc1,AC50,[2],1.16 µM (active) and 16.9 µM (active)
same,AC50,[4],17.9 µM (active)
same,AC50,[1],0.307 µM (active)
same,AC50,[7],25 µM (active)
Nc1ccc(-c2ccc(N)c(Cl)c2)cc1Cl,AC50,[2],9.91 µM (active)
same,outcome,[1],inactive
O=[N+]([O-])c1ccc2c3c(cccc13)CC2,AC50,[1],13.3 µM (active)
CCC(=O)c1ccccc1,outcome,[3],inactive
COc1cc(-c2ccc(N)c(OC)c2)ccc1N,AC50,[2],19.4 µM (active)
same,AC50,[1],2.75 µM (active) and 2.71 µM (active)
c1cc[c]([Hg][c]2ccccc2)cc1,AC50,[2],0.372 µM (active)
CCC[CH2][Sn]([CH2]CCC)([CH2]CCC)[O]C(=O)c1ccccc1,AC50,[2],5.59 µM (active)
C[C@@H]1C[C@@H]([C@H](O)CC2CC(=O)NC(=O)C2)C(=O)[C@@H](C)C1,AC50,[1],33.3 µM (active)
same,outcome,[1],inactive
CC12CC1(C)C(=O)N(c1cc(Cl)cc(Cl)c1)C2=O (stereo not given),AC50,[4],17.1 nM (active) and 355 nM (active)
same,AC50,[1],6.63 µM (active) and 1.03 µM (active) and 850 nM (active)
